Source: PubChem BioAssay
Most compounds without a hit are left out; they make up all but 11% or so of the library.
Pf growth 96h: Primary qHTS for delayed death inhibitors of the malarial parasite plastid, 96 hour incubation; Potency, µM (series often up to 28.7 µM), inactives show at the top dose activity change, negative = inhibition, usual class: inhibitors; P. falciparum luciferase reporter growth, 96 h; actives 6.9% (n = 320,000); AID 504834, 2011; note: % is set by controls: 0 for no effect and ±100 for the full control effect
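Compounds incubated with erythrocytes infected by luciferase-expressing P. falciparum (2% hematocrit, 0.05% parasitemia final) for 96 hours, 37 C in 5% CO2. Growth inhibition scored as decreased luciferase luminescence.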
Sm TGR block: qHTS Assay for the Inhibitors of Schistosoma Mansoni Peroxiredoxins. actives 3% (n = 360,000). Potency, µM (doses to about 114 µM), without a hit: at the top dose activity change, negative = inhibition, usual class: inhibitors. purified TGR, DTNB reduction, TNB absorbance 405 nm. Schistosoma mansoni thioredoxin glutathione reductase (TGR), Q962Y6. AID 485364, 2010; note: % is set by controls: 0 for no effect and ±100 for the full control effect; nearly all actives have a fitted effect of over 60% in size
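Kinetic colorimetric format: TGR-catalysed, NADPH-driven DTNB reduction monitored via TNB absorbance. Enzyme dispensed at 20 nM; compound exposure 15 min at room temperature before reaction start.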
Pf growth 48h: Primary qHTS for delayed death inhibitors of the malarial parasite plastid, 48 hour incubation. P. falciparum luciferase growth in erythrocytes, 48 h. Potency, µM (doses to about 28.7 µM), for the others: top-dose activity change, negative = inhibition, usual class: inhibitors. actives 5.9% (n = 310,000). AID 504832, 2011; note: % is set by controls: 0 for no effect and ±100 for the full control effect
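Luciferase-expressing parasites in RBCs, 2% Hct / 0.1% parasitemia final; RPMI 1640 + 0.5% Albumax; 37 C, 5% CO2, one generation; luminescence read-out, lower signal = inhibition.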
AMA1-RON2 inh: qHTS for Inhibitors of AMA1-RON; Towards Development of Antimalarial Drug Lead: Primary Screen | AlphaScreen AMA1-biotinylated RON2 peptide binding | Plasmodium falciparum AMA1 (3D7) - RON2 peptide interaction | AID 720542, 2013 | actives 0.2% (n = 360,000) | Potency, µM (titrated, usually from 58.2 µM), inactives show top-dose activity change, negative = inhibition, most hits filed as inhibitors;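 note: 0% = vehicle wells and -100% = peptide control; nearly all actives have a fitted effect of over 45% in size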
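AMA1 (3D7) with his tag at 25 nM final met compounds first, then biotinylated RON2 peptide at 25 nM; detection used donor plus acceptor beads, 10 µg/mL apiece, read by AlphaScreen after 30 min at room temperature.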
NS1 inh: qHTS Assay for Inhibitors of Influenza NS1 Protein Function; Potency, µM (doses to about 46.1 µM), inactives show at the top dose activity, positive = more growth; actives 0.4% (n = 270,000); calls by dose curve; note: actives are rising curves; nearly all actives have a fitted effect of over 50% in size
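OD600 was taken as the measure of yeast growth restored by compound in an NS1-expressing S. cerevisiae strain. Cells had been washed out of glucose medium and diluted 1:100 into galactose -URA medium, pH 6.0.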
* hit, by the source's call; ? = inconclusive; . = not tested or not shown. Unless noted, calls come from the whole dose curve; as a rule, active = well fitted curve in the direction sought with a large enough effect; inconclusive = small, poorly fitted or top-dose-only effect, or another doubt; inactive = no such curve, though single readings can be large; an effect the other way counts as inactive or inconclusive. Potency is the fitted concentration of half-maximal effect.

SMILES | Pf growth 96h | Sm TGR block | Pf growth 48h | AMA1-RON2 inh | NS1 inh
COc1ccc2c(c1)c1ncn(Cc3ccc(F)cc3)c(=O)c1n2C | ? | 0.2% | -11.0% | 11.1% | -7.3%
CC(C)Cn1c(N)c(C(=O)CCl)c(=O)n(C)c1=O | ? | 20µM* | -14.7% | 3.7% | 7.9%
COc1cc(CNCCN2CCOCC2)ccc1OCc1cccc(Cl)c1 | 11.7µM* | -1.8% | . | -4.0% | -4.9%
COc1cc(CNCc2ccccn2)ccc1OCc1ccc(Cl)cc1Cl | 10.4µM* | 10.7% | ? | 18.5% | 2.6%
Cc1ccc(C(=O)Nn2cnnc2)cc1S(=O)(=O)N1CCOCC1 | 30.0% | 0.6% | 76.3% | 98.2% | -0.3%
Nc1c(C(=O)NCc2ccco2)c2nc3ccccc3nc2n1Cc1ccc(F)cc1 | ? | 11.2µM* | 1.85µM* | 42.8% | 16.2%
c1ccc(OCc2nc(-c3ccncc3)no2)cc1 | 11.7µM* | 10.0% | 70.2% | 22.2% | -0.3%
Cc1ccc2nc(Cl)c3cc(C(=O)N4CCCC(C)C4)sc3c2c1 (stereo not given) | . | 4.7% | . | . | .
CCOP(=O)(OCC)C(NC(=O)c1cc([N+](=O)[O-])cc([N+](=O)[O-])c1)C(F)(F)F (stereo not given) | 29.3% | 12.6µM* | 3.1% | -5.5% | 5.4%
CC1(C)CC(=O)C2=C(C1)OC(N)=C(C#N)C2c1ccccc1[N+](=O)[O-] (stereo not given) | 51.0% | 22.4µM* | 7.4% | -7.9% | -1.0%
O=C(NNC(=S)Nc1cccc(C(F)(F)F)c1)c1cccc(Cl)c1 | -57.1% | 0.3% | -22.3% | 47.8% | -37.6%
CCc1noc(C)c1C(=O)Nc1ccccc1N1CCOCC1 | 19.9% | -0.9% | -3.1% | 2.5% | .
OC(CNCc1ccccc1)c1ccccc1 (stereo not given) | ? | 1.1% | 9.28µM* | 12.8% | 0.7%
CC1(C)CC(=O)C2=C(C1)OC(N)=C(C#N)C2c1ccc2c(c1)OCO2 (stereo not given) | ? | -0.3% | -14.9% | 7.8% | -13.1%
Cc1occc1C(=O)Nc1nnc(C(F)(F)F)s1 | . | -1.8% | 8.2% | -1.4% | -55.4%
Cc1ccc2c(c1)C(=O)C(=O)N2CC(=O)OC(C)C | 0.0294µM* | 13.2% | 46.4% | 0.0% | -7.4%
Cc1ccc(S(=O)(=O)C(CNC(=O)C(=O)NCCc2ccc(Cl)cc2)c2cccs2)cc1 (stereo not given) | . | -13.4% | . | . | .
COC(=O)c1ccc(CSc2nnc(CNC(=O)c3ccc(OC)cc3)o2)o1 | ? | -14.6% | 5.5% | -12.1% | -5.6%
COc1cc2c(cc1OC)C1Cc3ccc(OC)c(OC)c3CN1CC2 (stereo not given) | ? | 2.3% | 1.31µM* | -0.9% | -5.7%
Cc1cc(C)nc(SCC(=O)c2ccc(F)cc2)n1 | 221.9% | -20.9% | -18.0% | 1.0% | 11.7%
CCOC(=O)c1ccc2c(c1)[n+](CC)c(C)n2-c1ccccc1 | ? | . | ? | -0.2% | 2.2%
Cc1cccc(N2CCN(c3cc(C)nc4nnnn34)CC2C)c1 (stereo not given) | ? | -1.6% | ? | 13.2% | 7.7%
CCOC(=O)c1c(N2C(=O)C3C4C=CC(C4)C3C2=O)sc2c1CCC(C)C2 (stereo not given) | 13.1µM* | 6.2% | 1.0% | 1.0% | -7.1%
N#CCCn1cc(C(=O)Nc2ccc([N+](=O)[O-])cc2)c(-c2ccccc2)n1 | -21.5% | -0.3% | -15.4% | -5.4% | ?
CCc1ccc(Nc2cc(C(=O)NCCCN3CCOCC3)c3ccccc3n2)cc1 | 5.22µM* | 3.2% | . | 11.7% | -6.8%
SMILES | Pf growth 96h | Sm TGR block | Pf growth 48h | AMA1-RON2 inh | NS1 inh
Cc1cccc(S(=O)(=O)c2cn(Cc3ccccc3)c3cc(N4CCCCC4)c(F)cc3c2=O)c1 | . | 6.3% | . | . | .
O=Cc1c(-c2ccccc2)nc2ccccn12 | 13.1µM* | 7.1% | -2.4% | -8.4% | -2.0%
CC12CCC(C(=NO)C1=O)C2(C)C (stereo not given) | . | . | . | 23.4% | .
CCCCc1ccc(NC(=O)Nc2cc(C)nn2C)cc1 | 1.1% | 10.0% | -16.1% | -5.8% | 0.8%
CCOC(=O)c1cnc2c(C(F)(F)F)cccc2c1Nc1cccc(C(=O)OC)c1 | . | 2.2% | . | . | .
CCOC(=O)COc1ccccc1/C=C\[N+](=O)[O-] | 107.3% | 11.2µM* | 14.7µM* | -13.1% | -64.5%
CCOP(=O)(OCC)C(C)(C)NC(=O)c1cc([N+](=O)[O-])cc([N+](=O)[O-])c1 | ? | -7.2% | . | 25.8% | 4.5%
O=C(CN1CCOCC1)Nc1ccc(Cl)cn1 | -7.7% | 1.9% | ? | 2.5% | 5.7%
OC(CNCc1cccc(Cl)c1)c1ccccc1 (stereo not given) | 8.4% | 3.1% | 2.08µM* | 3.0% | -0.2%
CCCCC[C@@H]1CCCCC[C@H](O)C[C@@H](O)[C@@H](O)/C=C/C(=O)O1 | . | . | . | 1.5% | .
O=C1NC(=O)N(c2ccccc2)C(=O)/C1=C/c1ccc(Sc2ccccc2)o1 | -8.5% | 25.1µM* | ? | -6.7% | 7.7%
COc1ccc2c(c1OC)C(=O)O[C@@H]2[C@H]1c2cc3c(cc2CCN1C)OCO3 | -13.1% | -11.3% | ? | -3.4% | .
OC(C[n+]1ccccc1)c1ccccc1 (stereo not given) | 0.657µM* | 4.9% | ? | -0.2% | 1.0%
O=C(Nc1ccncc1)C1CCN(S(=O)(=O)c2ccccc2)CC1 | -15.1% | -1.7% | ? | 5.4% | .
Cc1ccc(NC(=O)C(C)N2C(=O)c3ccccc3C2=O)c(C)c1 (stereo not given) | -1.9% | -1.2% | -24.3% | 2.6% | 32.4%
Cc1cc(C)nc(S/C=C/C(=O)c2ccc(F)cc2)n1 | -19.2% | 0.708µM* | ? | . | -5.6%
CCCN1C(=O)c2ccc(C(=O)Nc3cc(C)on3)cc2C1=O | 156.1% | 5.8% | 12.6% | -9.6% | -3.5%
O=C(Oc1ccc2c(=O)c(Cl)coc2c1)c1ccncc1 | -64.6% | 8.91µM* | 0.0% | 9.6% | -33.3%
O=C(Nc1c(-c2ccccc2)nc2ccccn12)c1ccccc1 | -29.6% | 3.2% | ? | -5.6% | -20.5%
Cn1c(/C(C#N)=C/c2ccc(O)cc2)nc2ccccc21 | 2.33µM* | 8.5% | -3.8% | -9.6% | -8.4%
CCN(CC)P(=O)(Nc1ccc([N+](=O)[O-])cc1)c1c(C)nn(CCC#N)c1NC(=O)c1ccc(Cl)cc1Cl (stereo not given) | 7.38µM* | -7.6% | 7.38µM* | 4.0% | -7.9%
